PubChem BioAssay AID1851 (National Center for Advancing Translational Sciences (NCATS), 2009)
“And” between values parts separate entries of the source, which are not always exact repeats. Equal entries are not always repeated. Hit rate of the full screen: of about 16,000 compounds, about 4,000 (25%) were called active. Inconclusive results (about 26%) are left out. These entries were drawn from the full list. A number with no mark means an inactive call. Calls come from the whole dose curve; as a rule, active = well fitted curve in the direction sought with a large enough effect; inconclusive = small, poorly fitted or top-dose-only effect, or effect the other way; inactive = no such curve, though single readings can be large or run the other way.

Target: Cytochrome P450 2C9 (Homo sapiens) (UniProt P11712)
Assay: Cytochrome panel assay with activity outcomes
Conditions: recombinant CYP, pro-luciferin dealkylation, luminescence, p450-cyp2c9; series mostly up to 57.1 µM
% is set by controls: 0 for no effect and ±100 for the full control effect.

Chain of Cytochrome P450 2C9 (Homo sapiens) (P11712 whole entry, looked up): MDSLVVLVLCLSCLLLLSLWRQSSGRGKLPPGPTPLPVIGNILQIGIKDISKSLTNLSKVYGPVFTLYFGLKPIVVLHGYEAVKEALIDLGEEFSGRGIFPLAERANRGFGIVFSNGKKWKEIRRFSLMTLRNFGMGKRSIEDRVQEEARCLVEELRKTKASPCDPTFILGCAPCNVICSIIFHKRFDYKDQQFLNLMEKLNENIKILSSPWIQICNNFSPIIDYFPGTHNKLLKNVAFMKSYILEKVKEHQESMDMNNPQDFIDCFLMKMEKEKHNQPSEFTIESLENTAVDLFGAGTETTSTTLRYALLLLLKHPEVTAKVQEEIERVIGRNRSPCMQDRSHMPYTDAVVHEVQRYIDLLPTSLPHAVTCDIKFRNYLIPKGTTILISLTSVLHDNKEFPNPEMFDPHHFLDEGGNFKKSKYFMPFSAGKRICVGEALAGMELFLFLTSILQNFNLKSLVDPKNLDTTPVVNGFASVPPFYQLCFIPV

| Structure (SMILES) | AC50 | activity, negative = inhibition |
| --- | --- | --- |
| O=C(CSCc1ccccc1Cl)NNC(=S)Nc1ccccc1 | 2.51 µM (active) | – |
| O=C(O)C1C2CCC(C2)C1C(=O)NCc1ccco1 (configuration not stated) | inactive | – |
| O=C1CCCN1c1ccc(S(=O)(=O)Oc2cccc(Cl)c2)cc1[N+](=O)[O-] | 11.2 µM (active) | – |
| Oc1ccc([C@@H]2CNCCc3c2cc(O)c(O)c3Cl)cc1 | inactive | – |
| CCOC(=O)CSc1n[nH]c(NC(=O)c2ccccc2)n1 | inactive | – |
| CCOC(=O)c1cc(C#N)c(Oc2ccccc2OC)nc1-c1ccccc1 | 7.08 µM (active) | – |
| COc1ccc(CNc2ccnc(-c3ccc4c(c3)OCO4)n2)c(OC)c1 | – | -25.6% [at 2.29 µM] |
| O=S1(=O)CCN(c2ccccc2CC(c2c[nH]c3ccccc23)c2c[nH]c3ccccc23)CC1 | 3.16 µM (active) | – |
| Cc1ccc(S(=O)(=O)N(CC(=O)NCCC2=CCCCC2)Cc2ccccc2F)cc1 | 7.08 µM (active) | – |
| Cc1ccc(NCCC(=O)c2ccc(Cl)c(Cl)c2)cc1 | inactive | – |
| CSc1nc(Sc2cccc(Cl)c2)c2ccccc2n1 | 0.251 µM (active) | – |
| C[C@H]1C[C@H]2[C@H]3CCC4=CC(=O)C=C[C@@]4(C)[C@]3(F)[C@H](O)C[C@]2(C)[C@@]1(O)C(=O)COP(=O)(O)O | – | 23.1% [at 11.4 µM] |
| CCOC(=O)C1CCCN(c2ncnc3c2cnn3-c2ccc(Cl)cc2)C1 (configuration not stated) | 7.08 µM (active) | – |
| CC(=O)c1ccc(N2CCC(c3cc(-c4ccc(Cl)cc4Cl)n[nH]3)CC2)c([N+](=O)[O-])c1 | 3.98 µM (active) | – |
| CC(=O)N1CCN(S(=O)(=O)c2ccccc2)C1c1ccccc1 (configuration not stated) | inactive | – |
| c1nc(NCCN2CCOCC2)c2cc(-c3ccc4c(c3)OCO4)ccc2n1 | – | 6.81% [at 2.29 µM] |
| CCOC(=O)C(NC(C)=O)C(=O)O (configuration not stated) | inactive | – |
| O=C(CSc1nc2ccccc2c(=O)n1Cc1ccccc1)NCc1ccco1 | inactive | – |
| CC(C)CO/N=C1/C[C@@H](O)[C@@H](O)[C@@H]2[C@@H]3C(=O)N(C[C@@H]4CCCO4)C(=O)[C@H]3CC[C@H]12 | – | 9.45% [at 11.4 µM] |
| Cc1ccc(C2NC(c3ccc(C)cc3)C(C)C(=NO)C2C)cc1 (configuration not stated) | 6.31 µM (active) | – |
| Clc1ccccc1NN(Cc1ccccn1)c1ccccc1Cl | – | -64.2% [at 11.4 µM] |
| O=C(O)NCC1CCCCC1 (tested in a mixture with another compound) | – | -18.2% [at 11.4 µM] |
| Cc1ccccc1NC(=O)CN1CCC(n2nnc3ccccc32)CC1 | inactive | – |

| Structure (SMILES) | AC50 | activity, negative = inhibition |
| --- | --- | --- |
| N[C@@H](CSS(=O)(=O)O)C(=O)O | 12.6 µM (active) | – |
| CCS(=O)(=O)N(C)[C@@H]1c2cc(C#N)ccc2OC(C)(C)[C@H]1O | inactive | – |
| CC(C)=CCC/C(C)=C/CO/N=C1/C[C@@H](O)[C@@H](O)[C@@H]2[C@@H]3C(=O)N(C[C@@H]4CCCO4)C(=O)[C@H]3CC[C@@H]12 | – | 9.34% [at 11.4 µM] |
| C=CCNC(=O)c1ccc2nc(-c3ccccc3)c(-c3ccccc3)nc2c1 | 14.1 µM (active) | – |
| CN(Cc1ccco1)c1ncnc2ccc(-c3ccccc3C#N)cc12 | – | -18.9% [at 2.29 µM] |
| Cc1ccccc1-n1nc2c(c1NC(=O)c1ccc(S(=O)(=O)N(C)C)cc1)CSC2 | 2.82 µM (active) | – |
| Cc1cnc(CNc2ccnc(-c3ccccc3Cl)n2)cn1 | – | 7.84% [at 2.29 µM] |
| CNc1cc(-c2c(C)noc2C)ncn1 | – | 9.86% [at 2.29 µM] |
| N#Cc1cccc(-c2nc(NCc3ccccc3)c3ccccc3n2)c1 | – | -29.7% [at 2.29 µM] |
| COc1cc2ccc(=O)oc2cc1O | – | -27.8% [at 25.6 µM] |
| COCCNc1nc(SCc2ccccc2)nc2sc3c(c12)CCC3 | 3.16 µM (active) | – |
| COc1ccc(N2C(N)=NC(N)=NC2(C)C)cc1 | inactive | – |
| COc1cc(CN2CCCCC2)cc2cc(C(=O)O)c(=O)oc12 | – | 15.6% [at 11.4 µM] |
| COc1ccc(-n2ccnc2SCC(=O)Nc2ccccc2)cc1 | 5.01 µM (active) | – |
| CC(=O)c1cc2ccccc2oc1=O | – | 2.93% [at 25.6 µM] |
| C1CCc2nnnn2CC1 | inactive | – |
| Cc1ccc(-c2cc(C(=O)NCc3ccco3)c3ccccc3n2)s1 | 3.98 µM (active) | – |
| O=C(CN1CCCCC1)Nc1cccc([N+](=O)[O-])c1 | inactive | – |
| COCCn1c(=O)c(-c2ccccc2)nc2cnc(Oc3ccc(OC)cc3)nc21 | 10 µM (active) | – |
| CCCCCN(CCCCC)C(=O)[C@H](CCC(=O)O)NC(=O)c1ccc(Cl)c(Cl)c1 | 3.98 µM (active) and 1 µM (active) | – |
| CC(=O)OC[C@@H]1O[C@@H](O/N=C2/C[C@@H](O)[C@@H](O)[C@@H]3[C@@H]4C(=O)N(C(C)(C)C)C(=O)[C@H]4CC[C@H]23)[C@H](OC(C)=O)[C@H](OC(C)=O)[C@@H]1OC(C)=O | – | 2.66% [at 11.4 µM] |
| N#C/C(=C\c1cc([N+](=O)[O-])c(N2CCCCC2)cc1N1CCCCC1)c1nn(-c2ccccc2)c(N)c1C#N | 0.316 µM (active) | – |
| COc1ccc2cc(CCC(C)=O)ccc2c1 | inactive | – |

| Structure (SMILES) | AC50 | activity, negative = inhibition |
| --- | --- | --- |
| N#Cc1c(-n2ccnc2)cccc1-n1ccnc1 | 0.562 µM (active) | – |
| CCc1ccc(NC(=O)Cn2nc(C(F)(F)F)c3c2CCC3)cc1 | inactive | – |
| CNCCCC1c2ccccc2C=Cc2ccccc21 | inactive | – |
| Cc1cccc(OCCn2c(-c3ccco3)nc3ccccc32)c1 | 1.78 µM (active) | – |
| COc1ccc(-c2cc(C(=O)NCc3cccnc3)no2)cc1OC | inactive | – |
| O=C(NC1(C(F)(F)F)C(=O)Nc2c1c(=O)[nH]c(=O)n2-c1ccc(F)cc1)c1cccnc1 (configuration not stated) | inactive | – |
| CCOC(=O)c1sc(NC(C)=O)nc1-c1ccccc1 | 31.6 µM (active) | – |
| CCN(CC)CCNC(=O)Cn1nc(-c2ccc(C)cc2)ccc1=O | inactive | – |
| NC(=O)N/N=C\c1ccc([N+](=O)[O-])o1 | – | -12.5% [at 25.6 µM] |
| FC(F)(F)c1ccccc1-c1cc(NCc2cccnc2)ncn1 | – | 16.9% [at 2.29 µM] |
| COc1ccc(-c2nc3cnc(N4CCOCC4)nc3n(CCc3ccccc3)c2=O)cc1 | inactive | – |
| COc1cc(-c2nnc(SCC(=O)Nc3ccc4c(c3)OCCO4)o2)cc(OC)c1OC | 1.41 µM (active) | – |
| Cc1ccccc1C(=O)N1CCN(c2ccc([N+](=O)[O-])c(NCc3ccco3)c2)CC1 | 2.24 µM (active) | – |
| O=C1CCc2cc(OCCCCc3nnnn3C3CCCCC3)ccc2N1 | inactive | – |
| CC(C)SC(=N)N | inactive | – |
| CSc1nsc(SCc2ccc(Cl)cc2)n1 | 0.355 µM (active) | – |
| COCCNc1nc(-c2ccccc2Cl)nc2ccccc12 | – | 0.695% [at 2.29 µM] |
| CO[C@@H]1COC(=O)[C@H](Cc2ccccc2)NC(=O)C/C=C\[C@@H](C)[C@H](OC)COC(=O)[C@@H](C)NC(=O)C/C=C\[C@H]1C | – | -11.8% [at 11.4 µM] and -14.5% [at 11.4 µM] |
| Cc1cnc(CNc2ccnc(-c3cccc(NS(C)(=O)=O)c3)n2)cn1 | – | 16.8% [at 2.29 µM] |
| CC[C@H]1CN(C)[C@H]2Cc3c([nH]c4ccccc34)C(=O)C[C@H]1[C@H]2C(=O)OC | – | -5.96% [at 11.4 µM] |
| COc1cc(/C=C(/NC(=O)c2ccccc2Cl)C(=O)O)cc(OC)c1OC | inactive | – |
| CCN(CC)CCOc1ccc2nc(N(C)C)sc2c1 | inactive | – |
| O=C(CSc1nc2ccccc2c(=O)n1CCCO)NCc1ccccc1 | 12.6 µM (active) | – |

| Structure (SMILES) | AC50 | activity, negative = inhibition |
| --- | --- | --- |
| O=[N+]([O-])c1ccc(/C=N/n2c(COc3ccccc3)n[nH]c2=S)cc1 | 2.82 µM (active) | – |
| Nc1c(S(=O)(=O)c2ccccc2)c2nc3ccccc3nc2n1Cc1ccco1 | 3.55 µM (active) | – |
| CC(=O)Nc1ccc(-c2nnc(SCC(=O)c3ccc4c(c3)Cc3ccccc3-4)n2C)cc1 | 12.6 µM (active) | – |
| CC(=O)N(O)CCCCCNC(=O)CCC(=O)N(O)CCCCCNC(=O)CCC(=O)N(O)CCCCCN | – | -3.39% [at 25.6 µM] |
| O=C(N/N=C/c1cc([N+](=O)[O-])ccc1N1CCNCC1)c1ccc([N+](=O)[O-])cc1 | inactive | – |
| O=S(=O)(c1ccc(F)cc1)N1CC2CCCN2c2ccc(C(F)(F)F)cc21 (configuration not stated) | 10 µM (active) | – |
| C[N+](C)(C)CCCCCNCC12CC3CC(CC(C3)C1)C2 | inactive | – |
| COc1ccc(C(=O)N2CCC[C@@]3(CCN(Cc4ccccc4)C3)C2)cc1 | inactive | – |
| CC(=O)OC[C@@H]1O[C@H](C/C=N\O[C@@H](C)c2cn([C@H]3COC[C@H]3O)nn2)C=C[C@@H]1OC(C)=O | – | 17.7% [at 11.4 µM] |
| CCN(CC)C(=O)CSc1nnc(-c2ccco2)n1N | inactive | – |
| O=S(=O)(c1ccccc1)N1CCC2(CCN(Cc3nccs3)CC2)CC1 | inactive | – |
| Cc1ccc(-n2ncc3c(=O)n(CC(=O)NCC4CCCO4)cnc32)cc1 (configuration not stated) | inactive | – |
| COc1cccc(Nc2ncc3nc(CCc4ccccc4)c(=O)n(CCC#N)c3n2)c1 | inactive | – |
| CN1CCC2(CC1)CCN(C(=O)c1cc(C(F)(F)F)cc(C(F)(F)F)c1)CC2 | inactive | – |
| CC(=O)Nc1ccc(S(=O)(=O)NC(CC(=O)NCCCN2CCOCC2)C(C)C)cc1 (configuration not stated) | inactive | – |
| CCCCOc1ccc(CC(=O)NO)cc1 | – | -15.6% [at 25.6 µM] |
| CO[C@]1(NC(=O)C2SC(=C(C(N)=O)C(=O)O)S2)C(=O)N2C(C(=O)O)=C(CSc3nnnn3C)CS[C@H]21 (some centres not stated) | – | 20.1% [at 25.6 µM] |
| Cc1ccc(Sc2nc(C)cc(C)c2S(C)(=O)=O)cc1 | 3.55 µM (active) | – |
| C=C(C)C1CC=C(C)/C(=N/NC(=O)c2ccc(NC(=O)c3cccc(C)c3)cc2)C1 (configuration not stated) | 1.58 µM (active) | – |
| CNC(=O)[C@@H]1O[C@@H](n2cnc3c(NCc4cccc(I)c4)ncnc32)[C@H](O)[C@@H]1O | inactive | – |
| COc1ccc(-n2ccnc2SCC(=O)Nc2ccc(OC)cc2OC)cc1 | 4.47 µM (active) | – |
| O=C(O)c1cc(-c2ccc(-c3ccccc3)cc2)nc2cc3ccccc3cc12 | – | -27% [at 11.4 µM] |
| N#Cc1ccc(CN2CCC3(CC2)CCN(C(=O)c2ccncc2)CC3)cc1 | inactive | – |
